Results filed as inconclusive are left out. Active and inactive are the calls of the source. Unless noted, the call rests on the fitted dose curve.
Key:
[1] = qHTS for Inhibitors of the Functional Ribonucleoprotein Complex (vRNP) of Lassa (LASV) Arenavirus: LASV Primary Screen - GLuc reporter signal (AID 1347082; calls by dose curve; tested in HEK293 reporter line; further: nearly all actives have a fitted effect of over 60% in size); conditions: LASV minigenome vRNP, Gaussia luciferase reporter; series mostly up to 57.5 µM
[2] = qHTS for Inhibitors of the Functional Ribonucleoprotein Complex (vRNP) of Lassa (LASV) Arenavirus: Viability assay - alamar blue signal for LASV Primary Screen (AID 1347083; calls by dose curve; tested in HEK293 reporter line; further: nearly all actives have a fitted effect of over 80% in size); conditions: cell viability, alamar blue fluorescence (LASV minigenome counter-screen); series mostly up to 57.5 µM
[3] = qHTS for Inhibitors of the Functional Ribonucleoprotein Complex (vRNP) of Lymphocytic Choriomeningitis Arenaviruses (LCMV): Viability assay - alamar blue signal for LCMV Primary Screen (AID 1347085; calls by dose curve; tested in HEK293 reporter line; further: nearly all actives have a fitted effect of over 80% in size); conditions: alamar blue viability counter-screen, LCMV vRNP screen cells; series mostly up to 57.5 µM
[4] = target: Nucleoprotein (Lymphocytic choriomeningitis virus (strain Armstrong)) (UniProt P09992); assay: qHTS for Inhibitors of the Functional Ribonucleoprotein Complex (vRNP) of Lymphocytic Choriomeningitis Arenaviruses (LCMV): LCMV Primary Screen - GLuc reporter signal (AID 1347086); conditions: LCMV minigenome vRNP cell assay, Gaussia luciferase reporter; series mostly up to 57.5 µM; further: nearly all actives have a fitted effect of over 70% in size
On the % scale 0 is the no-effect control and ±100 the full control effect.

Sequence of Nucleoprotein (Lymphocytic choriomeningitis virus (strain Armstrong)) (P09992 whole entry, looked up): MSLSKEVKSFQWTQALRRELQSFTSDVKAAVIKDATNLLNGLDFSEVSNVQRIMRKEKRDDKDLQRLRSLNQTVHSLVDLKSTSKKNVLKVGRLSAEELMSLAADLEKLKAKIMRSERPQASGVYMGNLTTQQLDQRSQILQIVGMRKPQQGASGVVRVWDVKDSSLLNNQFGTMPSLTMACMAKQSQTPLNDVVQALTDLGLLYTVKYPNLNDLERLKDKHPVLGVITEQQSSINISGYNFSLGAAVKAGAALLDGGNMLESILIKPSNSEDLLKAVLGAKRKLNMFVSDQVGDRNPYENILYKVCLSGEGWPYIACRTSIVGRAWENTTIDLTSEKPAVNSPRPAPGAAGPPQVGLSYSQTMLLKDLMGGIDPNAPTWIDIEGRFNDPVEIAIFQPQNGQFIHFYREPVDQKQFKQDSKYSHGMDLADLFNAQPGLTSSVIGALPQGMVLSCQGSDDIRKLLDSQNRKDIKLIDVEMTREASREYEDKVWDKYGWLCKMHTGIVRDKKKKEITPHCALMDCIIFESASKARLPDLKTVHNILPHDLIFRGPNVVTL

CCC(C(=O)OCCN(CC)CC)c1ccccc1 (stereo unspecified)
inactive: Potency [1] | Potency [2] | Potency [3] | Potency [4]

CCCCCCCC/C=C\CCCCCCCC(=O)NCc1ccc(O)c(OC)c1
inactive: Potency [1] | Potency [2] | Potency [3] | Potency [4]

CC1CCc2c(N3CCC(O)CC3)c(F)cc3c(=O)c(C(=O)O)cn1c23 (stereo unspecified)
inactive: Potency [1] | Potency [2] | Potency [3] | Potency [4]

NCCNCCNCCN
inactive: Potency [1] | Potency [2] | Potency [3] | Potency [4]

COc1ccc2cc([C@H](C)C(=O)O)ccc2c1
inactive: Potency [1] | Potency [2] | Potency [3] | Potency [4]

CCCC(CCC)(C(=O)OCC)C(=O)OCC
inactive: Potency [1] | Potency [2] | Potency [3] | Potency [4]

NC(N)=NCCN1CCCCCCC1
inactive: activity change, negative = inhibition [1] 1.43% [at 0.757 µM] | activity change, negative = reduced viability [2] 1.98% [at 0.757 µM] | activity change, negative = lower viability [3] 5.22% [at 0.757 µM] | activity change, negative = inhibition [4] -0.256% [at 0.757 µM]

NC(=O)c1cccnc1
inactive: Potency [1] | Potency [2] | Potency [3] | Potency [4]

CC(=O)OCC(=O)[C@@]1(O)[C@H](OC(C)=O)C[C@H]2[C@@H]3CCC4=CC(=O)C=C[C@]4(C)[C@@]3(F)[C@@H](O)C[C@@]21C
inactive: Potency [1] | Potency [2] | Potency [3] | Potency [4]

O=C(NCN1CCOCC1)c1cnccn1
inactive: Potency [1] | Potency [2] | Potency [3] | Potency [4]

COc1c2occc2cc2ccc(=O)oc12
inactive: Potency [1] | Potency [2] | Potency [3] | Potency [4]

Cc1ccccc1OCC(O)CO (stereo unspecified)
inactive: Potency [1] | Potency [2] | Potency [3] | Potency [4]

CN1CCN2c3ncccc3Cc3ccccc3C2C1 (stereo unspecified)
inactive: Potency [1] | Potency [2] | Potency [3] | Potency [4]

CC(N)CCCC(C)(C)O (stereo unspecified)
inactive: Potency [1] | Potency [2] | Potency [3] | Potency [4]

OC1(c2ccc(Cl)cc2)CCNCC1
inactive: Potency [1] | Potency [2] | Potency [3] | Potency [4]

O=C(O)[C@@H]1[C@H]2C[C@H]3c4[nH]c5ccccc5c4CCN3C[C@@H]2CC[C@@H]1O
inactive: Potency [1] | Potency [2] | Potency [3] | Potency [4]

CCOC(=O)C1=C[C@@H](OC(CC)CC)[C@H](NC(C)=O)[C@@H](N)C1
inactive: Potency [1] | Potency [2] | Potency [3] | Potency [4]

O=C(NCCO[N+](=O)[O-])c1cccnc1
inactive: Potency [1] | Potency [2] | Potency [3] | Potency [4]

COc1cnc(NS(=O)(=O)c2ccc(N)cc2)nc1
inactive: Potency [1] | Potency [2] | Potency [3] | Potency [4]

CO[C@]12C[C@@H](COC(=O)c3cncc(Br)c3)CN(C)[C@@H]1Cc1cn(C)c3cccc2c13
inactive: Potency [1] | Potency [2] | Potency [3] | Potency [4]

CC1COc2c(N3CCN(C)CC3)c(F)cc3c(=O)c(C(=O)O)cn1c23 (stereo unspecified)
inactive: Potency [1] | Potency [2] | Potency [3] | Potency [4]

COc1ccc2cccc(CCNC(C)=O)c2c1
inactive: Potency [1] | Potency [2] | Potency [3] | Potency [4]

Nc1ccn([C@@H]2O[C@H](CO)[C@@H](O)C2O)c(=O)n1 (stereo partly specified)
inactive: Potency [1] | Potency [2] | Potency [3] | Potency [4]

CC(=O)N[C@@H](CCC(=O)O)C(=O)O
inactive: Potency [1] | Potency [2] | Potency [3] | Potency [4]

CCCCCCCCCCCCCCCCCC(=O)O
inactive: Potency [1] | Potency [2] | Potency [3] | Potency [4]

Cn1c(=O)c2[nH]cnc2n(C)c1=O
inactive: Potency [1] | Potency [2] | Potency [3] | Potency [4]

O=C(NCC(O)CO)c1c(I)c(C(=O)NCC(O)CO)c(I)c(N(CCO)C(=O)CO)c1I (stereo unspecified)
inactive: Potency [1] | Potency [2] | Potency [3] | Potency [4]

O=C(O)/C=C(\CC(=O)O)C(=O)O
inactive: Potency [1] | Potency [2] | Potency [3] | Potency [4]

COc1ccc(/C(C)=C/C(=O)O)c(OC)c1
inactive: Potency [1] | Potency [2] | Potency [3] | Potency [4]

COC(=O)CCCCC(CCSS/C(CCO)=C(\C)N(C=O)Cc1cnc(C)nc1N)SC(C)=O (stereo unspecified)
inactive: Potency [1] | Potency [2] | Potency [3] | Potency [4]

CC(C)(C)NCC(O)COc1ccc(NC(=O)NC2CCCCC2)cc1 (stereo unspecified)
inactive: Potency [1] | Potency [2] | Potency [3] | Potency [4]

CC(C)CCCC(C)NCCC(C)C (stereo unspecified)
inactive: Potency [1] | Potency [2] | Potency [3] | Potency [4]

Nc1ccc(C(=O)O)cc1
inactive: Potency [1] | Potency [2] | Potency [3] | Potency [4]

O=C(O)Cc1cn(-c2ccccc2)nc1-c1ccc(Cl)cc1
inactive: Potency [1] | Potency [2] | Potency [3] | Potency [4]

Cc1cc(OI)c(C(C)C)cc1-c1cc(C(C)C)c(OI)cc1C
inactive: Potency [1] | Potency [2] | Potency [3] | Potency [4]

Cc1ncc([N+](=O)[O-])n1CC(O)CCl (stereo unspecified)
inactive: Potency [1] | Potency [2] | Potency [3] | Potency [4]

Cc1c(Nc2ncccc2C(=O)O)cccc1C(F)(F)F
inactive: Potency [1] | Potency [2] | Potency [3] | Potency [4]

CC(=O)NS(=O)(=O)c1ccc(N)cc1
inactive: Potency [1] | Potency [2] | Potency [3] | Potency [4]

CC(C)[N+](C)(C)CC(O)COc1cccc2ccccc12 (stereo unspecified)
inactive: Potency [1] | Potency [2] | Potency [3] | Potency [4]

CCCCCCCCCCCCCCCC(=O)O
inactive: Potency [1] | Potency [2] | Potency [3] | Potency [4]

O=C(O)Cc1cccc2ccccc12
inactive: Potency [1] | Potency [2] | Potency [3] | Potency [4]

CC(C)=CCC/C(C)=C/CC/C(C)=C/CCC(=O)OC/C=C(\C)CCC=C(C)C
inactive: Potency [1] | Potency [2] | Potency [3] | Potency [4]

Cc1ccc(C(C)C)cc2c(C)ccc1-2
inactive: Potency [1] | Potency [2] | Potency [3] | Potency [4]

OC[C@@H](O)[C@@H](O[C@@H]1O[C@H](CO)[C@H](O)[C@H](O)[C@H]1O)[C@H](O)[C@@H](O)CO
inactive: Potency [1] | Potency [2] | Potency [3] | Potency [4]

C/C(=N\O)c1ccc(OCC(=O)N2CCCCC2)cc1
inactive: Potency [1] | Potency [2] | Potency [3] | Potency [4]

Cc1cccc(C)c1NC(=O)CC12CCCN1CCC2
inactive: Potency [1] | Potency [2] | Potency [3] | Potency [4]

Cc1c(N(C)CS(=O)(=O)O)c(=O)n(-c2ccccc2)n1C
inactive: Potency [1] | Potency [2] | Potency [3] | Potency [4]

Cc1cc(NS(=O)(=O)c2ccc(N)cc2)no1
inactive: Potency [1] | Potency [2] | Potency [3] | Potency [4]

CCCCCN(CCCOC)C(=O)C(CCC(=O)O)NC(=O)c1ccc(Cl)c(Cl)c1 (stereo unspecified)
inactive: Potency [1] | Potency [2] | Potency [3] | Potency [4]

CC(C)(C)NC[C@H](O)COc1cccc2c1CCCC2=O
inactive: Potency [1] | Potency [2] | Potency [3] | Potency [4]

O=C(O)CCC(=O)O
inactive: Potency [1] | Potency [2] | Potency [3] | Potency [4]

O=c1cc[nH]c(=O)[nH]1
inactive: Potency [1] | Potency [2] | Potency [3] | Potency [4]

Cc1cnc(NC(=O)C2=C(O)c3ccccc3S(=O)(=O)N2C)s1
inactive: Potency [1] | Potency [2] | Potency [3] | Potency [4]

CCN1CCC[C@H]1CNC(=O)c1c(O)c(Cl)cc(Cl)c1OC
inactive: Potency [1] | Potency [2] | Potency [3] | Potency [4]

CCn1nc(C(=O)O)c(=O)c2cc3c(cc21)OCO3
inactive: Potency [1] | Potency [2] | Potency [3] | Potency [4]

CNNCc1ccc(C(=O)NC(C)C)cc1
inactive: Potency [1] | Potency [2] | Potency [3] | Potency [4]

Nc1ccc(S(=O)(=O)Nc2ccccn2)cc1
inactive: Potency [1] | Potency [2] | Potency [3] | Potency [4]

CC(=O)CC/C=C(\C)CC/C=C(\C)CC/C=C(\C)CCC=C(C)C
inactive: Potency [1] | Potency [2] | Potency [3] | Potency [4]

Nc1ccc(S(=O)(=O)NCc2ccccc2)cc1
inactive: Potency [1] | Potency [2] | Potency [3] | Potency [4]

CN(C)C(=O)Oc1ccc[n+](C)c1
inactive: Potency [1] | Potency [2] | Potency [3] | Potency [4]

Cc1ncc(CO)c(C=O)c1O
inactive: Potency [1] | Potency [2] | Potency [3] | Potency [4]

Cc1oc(=O)oc1COC(=O)[C@@H]1N2C(=O)[C@@H](NC(=O)[C@H](N)c3ccccc3)[C@H]2SC1(C)C
inactive: Potency [1] | Potency [2] | Potency [3] | Potency [4]

CNC[C@H](O)c1cccc(O)c1
inactive: Potency [1] | Potency [2] | Potency [3] | Potency [4]

CCN(CC)CC(=O)Oc1ccc(NC(C)=O)cc1
inactive: Potency [1] | Potency [2] | Potency [3] | Potency [4]

C=C[C@H]1CN2CC[C@H]1C[C@H]2[C@H](O)c1ccnc2ccc(OC)cc12
inactive: Potency [1] | Potency [2] | Potency [3] | Potency [4]

COc1c2occc2c(OC)c2c(=O)cc(C)oc12
inactive: Potency [1] | Potency [2] | Potency [3] | Potency [4]

Cc1nnc(C(C)C)n1C1C[C@H]2CC[C@@H](C1)N2CC[C@H](NC(=O)C1CCC(F)(F)CC1)c1ccccc1 (stereo partly specified)
inactive: Potency [1] | Potency [2] | Potency [3] | Potency [4]

C[C@@H]1C[C@H]2[C@@H]3C[C@H](F)C4=CC(=O)C=C[C@]4(C)[C@@]3(F)[C@@H](O)C[C@]2(C)[C@@]1(O)C(=O)CO
inactive: Potency [1] | Potency [2] | Potency [3] | Potency [4]

CCOc1ccc(NS(=O)(=O)c2ccc(N)cc2)nn1
inactive: Potency [1] | Potency [2] | Potency [3] | Potency [4]

Cc1ncc(CO)c(CN)c1O
inactive: Potency [1] | Potency [2] | Potency [3] | Potency [4]

NCCCC[C@H](N[C@@H](CCc1ccccc1)C(=O)O)C(=O)N1CCC[C@H]1C(=O)O
inactive: Potency [1] | Potency [2] | Potency [3] | Potency [4]

CC(=O)[C@H]1CC[C@H]2[C@@H]3C[C@H](C)C4=CC(=O)CC[C@]4(C)[C@H]3[C@@H](O)C[C@]12C
inactive: Potency [1] | Potency [2] | Potency [3] | Potency [4]

CCC1(C)CC(=O)NC1=O (stereo unspecified)
inactive: Potency [1] | Potency [2] | Potency [3] | Potency [4]

c1ccc(-c2nc[nH]c2-c2ccccc2)cc1
inactive: Potency [1] | Potency [2] | Potency [3] | Potency [4]

Cn1c(=O)c2c(ncn2CCO)n(C)c1=O
inactive: Potency [1] | Potency [2] | Potency [3] | Potency [4]

CCCCCCCCCCCCCCCCOP(=O)([O-])OCC[N+](C)(C)C
inactive: Potency [1] | Potency [2] | Potency [3] | Potency [4]

Cc1ncc(CO)c(CO)c1O
inactive: Potency [1] | Potency [2] | Potency [3] | Potency [4]

Cc1cc(C(C#N)c2ccc(Cl)cc2)c(Cl)cc1NC(=O)c1cc(I)cc(I)c1O (stereo unspecified)
inactive: Potency [1] | Potency [2] | Potency [3] | Potency [4]

CCCNC(C)C(=O)Nc1c(C)csc1C(=O)OC (stereo unspecified)
inactive: Potency [1] | Potency [2] | Potency [3] | Potency [4]

Reference: PubChem BioAssay (NCATS)
